An excerpt weighted towards active compounds, which were near 19% of everything screened.
SW480 rereplic: DNA re-replication induction in SW480 cells; SW480 DNA re-replication, Hoechst DNA content imaging, 48 h; Potency, µM (doses to about 46.1 µM), for the others: top-dose re-replication activation, most hits filed as activators; 1.8% of 340,000 active; AID 624297; note: potency is the fitted concentration of half-maximal effect; % of control where 0% means no effect; nearly all actives have a fitted effect of over 55% in size
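Per well, 250 cells were exposed to pinned compound for 48 hr. Nuclear DNA was visualised with Hoechst (40 min, 37 C) and total object intensity recorded by fluorescence scanning.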
DT40 TDP1 CPT: DT40-hTDP1 cell growth loss with CPT | chicken DT40 Tdp1-/-;hTDP1 cells + 20 nM CPT, ATP luminescence, 48 h | Potency, µM (top dose mostly 46.2 µM), for inactives: top-dose activity change, negative = growth inhibition, usual class: inhibitors | 12% of 420,000 active; note: potency is the fitted concentration of half-maximal effect; % is set by controls: 0 for no effect and ±100 for the full control effect; nearly all actives have a fitted effect of over 55% in size
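Chicken DT40 Tdp1-/- cells stably complemented with human TDP1 were seeded at 400 cells/well in medium containing 20 nM camptothecin, exposed to pin-transferred compounds, and grown at 37 °C for at least 48 hr. Viability was read as ATP luminescence.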
Chronic BCR inh: chronic active BCR signaling inhibition; ABC-DLBCL IkBa-CBG/CBR reporter, luminescence ratio, 4 h; Potency, µM (doses to about 46.1 µM), for the others: top-dose activity change, negative = inhibition, most hits filed as inhibitors; 0.05% of 340,000 active; active = well fitted inhibition curve with a large enough effect in the signal ratio, with a control signal flat, not every such curve was filed as active; inconclusive = small, poorly fitted or top-dose-only effect, or effect the other way, or a change in a side signal; the % refers to the signal ratio;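 note: potency is the fitted concentration of half-maximal effect; plate controls were basal doxycycline-induced cells for no effect and cells given 10 µM MG132 for full effect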
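Compounds up to 46 uM were incubated four hours with TMD8 cells whose green CBG68 luciferase is fused to IkappaBalpha; red CBR luminescence normalised the signal, and concentration-effect curves were fitted to fusion, red and ratio data.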
TDP1 cell noCPT: qHTS for Inhibitors of human tyrosyl-DNA phosphodiesterase 1 (TDP1): qHTS in cells in absence of CPT | Potency, µM (doses to about 46.2 µM), for the others: at the highest dose activity change, negative = growth inhibition, most hits filed as inhibitors | DT40 Tdp1-/- hTDP1 cells, no CPT, ATP luminescence, 48 h | 15% of 420,000 active | AID 686978, 2013; note: potency is the fitted concentration of half-maximal effect; % is set by controls: 0 for no effect and ±100 for the full control effect; nearly all actives have a fitted effect of over 55% in size
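Seeded 400 DT40-hTDP1 cells/well (vehicle DMSO, no 20 nM CPT); pinned compounds; ≥48 hr at 37 °C; CellTiter-Glo luminescence as viability measure.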
IL-1B inflam inh: inflammasome signaling inhibition, IL-1 beta readout; THP-1 LPS/ATP IL-1B secretion, AlphaLISA, 16 h; stronger effect = lower value; activity change, % at 57.5 µM; 4.7% of 360,000 active; AID 743279; in the data active = activity change below about -50%; inconclusive = mostly about -30% to -49%; note: % is set by controls: 0 for no effect and ±100 for the full control effect
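THP-1 cells pretreated 1 hr with compounds (up to 57.5 uM final), then stimulated with LPS (250 ng/mL final) plus ATP (1.25 mM final); secreted IL-1B measured by AlphaLISA after 16 hr, decreased signal indicating inhibition.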
MCF10A rereplic: inducers of DNA re-replication in MCF 10A breast cells; 2.9% of 350,000 active; MCF 10A DNA re-replication, Hoechst nuclear intensity, 48 h; Potency, µM (series often up to 46.1 µM), for the others: at the highest dose activity, positive = re-replication, usual class: activators; note: potency is the fitted concentration of half-maximal effect; % of control where 0% means no effect; nearly all actives have a fitted effect of over 50% in size
* marks the source's active call; other numbers are inactive results; u = inconclusive; x = no result given; [ ] = remark or other dose. Unless noted, calls come from the whole dose curve; as a rule, active = well fitted curve in the direction sought with a large enough effect; inconclusive = small, poorly fitted or top-dose-only effect, or another doubt; inactive = no such curve, though single readings can be large; an effect the other way counts as inactive or inconclusive.

SMILES | SW480 rereplic | DT40 TDP1 CPT | Chronic BCR inh | TDP1 cell noCPT | IL-1B inflam inh | MCF10A rereplic
CCC(C)NC(=O)C(=O)Nc1c2c(nn1-c1ccccc1)CS(=O)(=O)C2 (configuration not stated) | x | -11% | u | -6% | x | x
Cc1ccc(-c2cc(=O)c3ccccc3[nH]2)cc1 | u | 16µM* | -1% | 9.2µM* | 0 | 13µM*
COc1cc2[nH]c(-c3ccc(C)cc3)cc(=O)c2cc1OC | -12% | -26% | 2% | u | -8 | -7%
O=C(CN(Cc1ccc(Cl)cc1)C(=O)CNS(=O)(=O)c1ccccc1)NCC1CCCO1 (configuration not stated) | -11% | -5% | -1% | -8% | -5 | 0%
Cn1c(=O)c2c(nc(NCCCO)n2C/C=C/c2ccccc2)n(C)c1=O | 15% | 18µM* | -6% | 18µM* | -1 | 27%
CC1(C(=O)Nc2cnc3ccccc3c2)CCN1Cc1cc2ccccc2o1 (configuration not stated) | x | 13µM* | x | 15µM* | 0 | x
COc1ccc([N+](=O)[O-])cc1NS(=O)(=O)c1ccc(Cl)c(C(=O)Nc2sc3c(c2C#N)CCCCC3)c1 | x | x | 4% | x | x | x
O=C1NNC(=O)C1c1ccccc1 | 0% | -1% | 22% | 1% | -6 | -2%
CC(C)Cn1c(-c2cccs2)nc2nc3ccccc3nc21 | u | 16µM* | 11% | 15µM* | -9 | u
Cc1ccccc1-c1nc(CS(=O)(=O)CC(=O)N2CCN(c3ccccc3)CC2)c(C)o1 | x | -24% | x | u | x | x
CCOc1ccc(CCNC(=O)c2cc(=O)[nH]c3ccc(S(=O)(=O)N4CCCCC4)cc23)cc1OCC | x | -1% | u | -5% | x | x
CCCOc1ccc(/C=N/Nc2cccc([N+](=O)[O-])c2)c(O)c1 | 10% | u | u | u | -96* | u
COc1ccc(C(C)(C)NC(=O)C2CCC(=O)N(C3CCCC3)C2)cc1OC (configuration not stated) | -5% | 8% | -1% | -3% | 0 | 1%
CCN1CCN(CCNC(=O)c2ccc3nc(-c4cccc(C)c4)c(-c4cccc(C)c4)nc3c2)CC1 | 12% | 16µM* | -6% | 16µM* | 0 | 3%
O=C(c1ccncc1)N1CCC2(CC1)CN(c1ccc(-c3ccccc3)cc1)C2 | x | u | x | 7.3µM* | x | x
CCOC(=O)Cc1csc(N/C(=N/S(=O)(=O)c2ccc(Cl)cc2)c2ccccc2)n1 | 13% | u | 5% | 29µM* | 1 | u
O=C(Nc1cc(F)ccc1F)C1CCN(C(=O)c2cnn(-c3ccccc3)c2-n2cccc2)CC1 | x | u | x | 26µM* | x | x
CCCC(=O)NC(NC(=S)Nc1c(C)n(C)n(-c2ccccc2)c1=O)C(Cl)(Cl)Cl (configuration not stated) | -4% | u | 9% | 29µM* | 1 | -1%
COc1cc2nc(N(C)C)c(CNC3CCOC(C)(C)C3)cc2c(OC)c1OC (configuration not stated) | x | -7%[9.04 µM] | x | -23% | x | x
Cc1ccc(-c2cn3c(n2)sc2cc(C(=O)NC4CCCCCC4)ccc23)c(C)c1 | x | u | x | -27% | x | x
Cc1ccc2c(=O)cc(C(=O)NCc3ccccc3)oc2c1 | x | -27% | x | -25% | x | x
CCCSc1ccc([C@H]2N[C@@](Cc3ccccc3)(C(=O)OC)[C@H]3C(=O)N(CC)C(=O)[C@@H]23)cc1 | 1% | 18µM* | u | 18µM* | -12 | 16%
N[C@H](CCC(=O)N[C@H](CSN=O)C(=O)NCC(=O)O)C(=O)O | x | 0% | x | -14% | x | x

Bioassay records (PubChem BioAssay)
